Experimental findings from PubChem BioAssay (NCI) are described below.

Compounds without any hit were thinned out: in the full panel of roughly 79,000, 15% have a hit. Unmarked numbers belong to inactive results. Calls of active or inactive are those of the source. Cut-off read from the data, not from the text of the source: active = growth inhibition above about 70%; inactive = the rest.

Experiment [1] can be described thus: NCI Yeast Anticancer Drug Screen. Data for the rad50 strain (AID 155).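 Note: 0% = growth of vehicle-only cultures of the same strain.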 Particulars: S. cerevisiae rad50 strain growth inhibition, stronger effect = higher value. The method, boiled down:
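Compounds were tested on a yeast strain with an engineered DNA damage repair alteration; the reported value is growth inhibition normalised to vehicle treatment.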

A short description of experiment [2]: NCI Yeast Anticancer Drug Screen. Data for the mec2-1 strain (AID 157). Particulars: S. cerevisiae mec2-1 strain, stronger effect = higher value. The procedure, abridged:
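Using mec2-1 yeast: add compound, measure growth, express inhibition versus vehicle-treated cultures.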

A short description of experiment [3]: NCI Yeast Anticancer Drug Screen. Data for the sgs1 mgt1 strain (AID 161).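 Note: 0% = growth of cultures given vehicle only.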 As to conditions: S. cerevisiae sgs1 mgt1 strain, stronger effect = higher value. The procedure, abridged: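 Compounds are added to genetically altered yeast, and growth is compared with cultures given vehicle alone to give percent inhibition.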
Experiment [4] is described as follows: NCI Yeast Anticancer Drug Screen. Data for the cln2 rad14 strain (AID 165).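 Note: 0% = growth equal to vehicle treated cultures.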 Particulars: S. cerevisiae cln2 rad14 strain, stronger effect = higher value. The method, boiled down: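 Yeast strain cln2 rad14, bearing defects in cell cycle control and DNA repair, serves as the test system; values reflect growth inhibition compared with vehicle.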
Experiment [5] can be described thus: NCI Yeast Anticancer Drug Screen. Data for the bub3 strain (AID 167). As to conditions: S. cerevisiae bub3 mutant strain, stronger effect = higher value. The procedure, abridged:
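Growth of a checkpoint-deficient yeast mutant is measured after compound exposure. Values represent inhibition relative to vehicle.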

A short description of experiment [6]: NCI Yeast Anticancer Drug Screen. Data for the mlh1 rad18 strain (AID 175). As to conditions: S. cerevisiae mlh1 rad18 strain growth inhibition, stronger effect = higher value. The procedure, abridged: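 Steps: expose repair-defective yeast to compound; measure growth; express inhibition against vehicle-treated controls.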
Setting [7] is: at 5.0 µM (retest, dose inferred, filed as 0.5).
Where [8] appears, read: at 50.0 µM (retest, dose inferred, filed as 5.0).

As for `COc1ccc(S(=O)(=O)O)cc1-n1nc(C(=O)Nc2ccccc2)n[n+]1-c1cc(S(=O)(=O)[O-])ccc1OC`, the growth inhibition in experiment [1] (setting [7]) was 2%; in experiment [1] (setting [8]), 9%; in experiment [1] (at 50.0 µM) it was 19.1%; in experiment [2] (setting [7]) it was 1%; in experiment [2] (setting [8]), 3%; in experiment [2] (at 50.0 µM), 39.8%. Besides, the growth inhibition in experiment [3] (setting [7]) is 10%; in experiment [3] (setting [8]), 4%; in experiment [3] (at 50.0 µM), 22%; in experiment [4] (setting [7]), 0%; in experiment [4] (setting [8]), 2%; in experiment [4] (at 50.0 µM), 0.4%. For the same compound, the growth inhibition in experiment [5] (setting [7]) is -3%; in experiment [5] (setting [8]), 2%; in experiment [5] (at 50.0 µM), -10.6%; in experiment [6] (setting [7]) it was 1%; in experiment [6] (setting [8]), -61%; in experiment [6] (at 50.0 µM), 63.9%.
In the case of `NC(=S)C(=S)N=Cc1c(N)[nH]n(-c2ccccc2)c1=O`, the growth inhibition in experiment [1] (setting [7]) was -13%; in experiment [1] (setting [8]) it was -1%; in experiment [1] (at 50.0 µM), 57.8%; in experiment [2] (setting [7]) it was -10%; in experiment [2] (setting [8]), 15%; in experiment [2] (at 50.0 µM), 48.8%. The growth inhibition in experiment [3] (setting [7]) was 9%; in experiment [3] (setting [8]), 3%; in experiment [3] (at 50.0 µM), 53.8%; in experiment [4] (setting [7]) it was 32%; in experiment [4] (setting [8]), 26%; in experiment [4] (at 50.0 µM) it was 61.6%. Also, the growth inhibition in experiment [5] (setting [7]) is 19%; in experiment [5] (setting [8]) it was 37%; in experiment [5] (at 50.0 µM), -10.6%; in experiment [6] (setting [7]), -4%; in experiment [6] (setting [8]), 15%; in experiment [6] (at 50.0 µM) it was 44.6%.
For the compound `Cc1cc(=Nc2ccc3c(c2)c(N)cc(C)[n+]3C)nc(N)n1C`, the growth inhibition in experiment [1] (setting [7]) is 84% (active); in experiment [1] (setting [8]), 88% (active); in experiment [1] (at 50.0 µM) it was 97.1% (active); in experiment [2] (setting [7]) it was 78% (active); in experiment [2] (setting [8]), 95% (active); in experiment [2] (at 50.0 µM), 92.5% (active). In addition, the growth inhibition is 78% (active) in experiment [3] (setting [7]); 61% in experiment [3] (setting [8]); 95.2% (active) in experiment [3] (at 50.0 µM); 83% (active) in experiment [4] (setting [7]); 85% (active) in experiment [4] (setting [8]); 91.9% (active) in experiment [4] (at 50.0 µM). Moreover, the growth inhibition in experiment [5] (setting [7]) is 75% (active); in experiment [5] (setting [8]), 87% (active); in experiment [5] (at 50.0 µM), 89.1% (active); in experiment [6] (setting [7]), 83% (active); in experiment [6] (setting [8]), 90% (active); in experiment [6] (at 50.0 µM) it was 97.5% (active).
`COc1ccc2c(c1)sc(/C=C/c1ccc(O)c3ncccc13)[n+]2C`: the growth inhibition was 12% in experiment [1] (setting [7]); 88% (active) in experiment [1] (setting [8]); 92.3% (active) in experiment [1] (at 50.0 µM); 49% in experiment [2] (setting [7]); 92% (active) in experiment [2] (setting [8]); 93.6% (active) in experiment [2] (at 50.0 µM). The growth inhibition in experiment [3] (setting [7]) is -53%; in experiment [3] (setting [8]), 94% (active); in experiment [3] (at 50.0 µM), 92% (active); in experiment [4] (setting [7]), 3%; in experiment [4] (setting [8]), 86% (active); in experiment [4] (at 50.0 µM), 90.3% (active). Besides, the growth inhibition in experiment [5] (setting [7]) was 19%; in experiment [5] (setting [8]), 86% (active); in experiment [5] (at 50.0 µM) it was 89.9% (active); in experiment [6] (setting [7]) it was 62%; in experiment [6] (setting [8]) it was 92% (active); in experiment [6] (at 50.0 µM) it was 92.4% (active).
As to `O=C1c2c(Br)sc(Br)c2[C@@H](NC(=O)C(F)(F)F)C1Br` (stereo not given in full), the growth inhibition in experiment [1] (setting [7]) is 8%; in experiment [1] (setting [8]), 99% (active); in experiment [1] (at 50.0 µM) it was 89.3% (active); in experiment [2] (setting [7]), 3%; in experiment [2] (setting [8]), 97% (active); in experiment [2] (at 50.0 µM) it was 81.2% (active). The growth inhibition in experiment [3] (setting [7]) was 19%; in experiment [3] (setting [8]), 99% (active); in experiment [3] (at 50.0 µM) it was 97% (active); in experiment [4] (setting [7]), -1%; in experiment [4] (setting [8]), 93% (active); in experiment [4] (at 50.0 µM) it was 28.1%. Also, the growth inhibition in experiment [5] (setting [7]) is -3%; in experiment [5] (setting [8]) it was 94% (active); in experiment [5] (at 50.0 µM), 80% (active); in experiment [6] (setting [7]), 17%; in experiment [6] (setting [8]), 99% (active); in experiment [6] (at 50.0 µM), 91.8% (active).
For the compound `CNCCCNc1c2cc(OC)ccc2nc2cccc([N+](=O)[O-])c12`, the growth inhibition in experiment [1] (setting [7]) was 9%; in experiment [1] (setting [8]), 96% (active); in experiment [1] (at 50.0 µM) it was 82.8% (active); in experiment [2] (setting [7]) it was -10%; in experiment [2] (setting [8]), 97% (active); in experiment [2] (at 50.0 µM), 88.2% (active). Also, the growth inhibition in experiment [3] (setting [7]) was 49%; in experiment [3] (setting [8]) it was 94% (active); in experiment [3] (at 50.0 µM) it was 78.3% (active); in experiment [4] (setting [7]), 41%; in experiment [4] (setting [8]) it was 98% (active); in experiment [4] (at 50.0 µM), 85.3% (active). For the same compound, the growth inhibition was -31% in experiment [5] (setting [7]); 52% in experiment [5] (setting [8]); 55.5% in experiment [5] (at 50.0 µM); 41% in experiment [6] (setting [7]); 97% (active) in experiment [6] (setting [8]); 78.6% (active) in experiment [6] (at 50.0 µM).
In the case of `CS(=O)(=O)OCCN(CCOS(C)(=O)=O)c1ccc(C=Nc2ccc(-c3csc(-c4ccc(Cl)cc4)n3)cc2)cc1`, the growth inhibition is 37% in experiment [1] (setting [7]); 92% (active) in experiment [1] (setting [8]); 92.5% (active) in experiment [1] (at 50.0 µM); 15% in experiment [2] (setting [7]); 94% (active) in experiment [2] (setting [8]); 94.4% (active) in experiment [2] (at 50.0 µM). Moreover, the growth inhibition was 36% in experiment [3] (setting [7]); 93% (active) in experiment [3] (setting [8]); 92.3% (active) in experiment [3] (at 50.0 µM); 6% in experiment [4] (setting [7]); 91% (active) in experiment [4] (setting [8]); 71.2% (active) in experiment [4] (at 50.0 µM). Further, the growth inhibition was 1% in experiment [5] (setting [7]); 61% in experiment [5] (setting [8]); 69.4% in experiment [5] (at 50.0 µM); 53% in experiment [6] (setting [7]); 95% (active) in experiment [6] (setting [8]); 95.2% (active) in experiment [6] (at 50.0 µM).
As to `Cc1ccc(S(=O)(=O)OC2COC3C(OS(=O)(=O)c4ccc(C)cc4)COC23)cc1` (stereo not given), the growth inhibition is -2% in experiment [1] (setting [7]); -13% in experiment [1] (setting [8]); 19.6% in experiment [1] (at 50.0 µM); -7% in experiment [2] (setting [7]); 4% in experiment [2] (setting [8]); 9.8% in experiment [2] (at 50.0 µM). The growth inhibition in experiment [3] (setting [7]) is 12%; in experiment [3] (setting [8]) it was -27%; in experiment [3] (at 50.0 µM), 26.4%; in experiment [4] (setting [7]), 1%; in experiment [4] (setting [8]) it was -5%; in experiment [4] (at 50.0 µM), 46%. Further, the growth inhibition in experiment [5] (setting [7]) is 0%; in experiment [5] (setting [8]) it was -11%; in experiment [5] (at 50.0 µM) it was 96.6% (active); in experiment [6] (setting [7]) it was -39%; in experiment [6] (setting [8]), -63%; in experiment [6] (at 50.0 µM), 4%.
With `COP(=O)(OC)OCC1OC(n2cnc3c(N)ncnc32)C(O)C1O` (stereo not given), the growth inhibition in experiment [1] (setting [7]) is -2%; in experiment [1] (setting [8]) it was -2%; in experiment [1] (at 50.0 µM), 96.5% (active); in experiment [2] (setting [7]), 2%; in experiment [2] (setting [8]), 2%; in experiment [2] (at 50.0 µM), 95.9% (active). Further, the growth inhibition in experiment [3] (setting [7]) is 0%; in experiment [3] (setting [8]), -2%; in experiment [3] (at 50.0 µM) it was 94.5% (active); in experiment [4] (setting [7]), 4%; in experiment [4] (setting [8]), 4%; in experiment [4] (at 50.0 µM) it was 89.7% (active). In addition, the growth inhibition in experiment [5] (setting [7]) is -1%; in experiment [5] (setting [8]), -4%; in experiment [5] (at 50.0 µM) it was 96.2% (active); in experiment [6] (setting [7]) it was -3%; in experiment [6] (setting [8]), -5%; in experiment [6] (at 50.0 µM), 97.3% (active).
On to `O=c1c2cc(Cl)ccc2[nH]c2cc(O)cc(O)c12`, for which the growth inhibition in experiment [1] (setting [7]) is -18%; in experiment [1] (setting [8]), 25%; in experiment [1] (at 50.0 µM) it was 70.5% (active); in experiment [2] (setting [7]), -43%; in experiment [2] (setting [8]), 3%; in experiment [2] (at 50.0 µM), -12.4%. Also, the growth inhibition in experiment [3] (setting [7]) was -9%; in experiment [3] (setting [8]), 11%; in experiment [3] (at 50.0 µM), 21.5%; in experiment [4] (setting [7]) it was -15%; in experiment [4] (setting [8]) it was 16%; in experiment [4] (at 50.0 µM), 11.9%. The growth inhibition in experiment [5] (setting [7]) was -13%; in experiment [5] (setting [8]), 39%; in experiment [5] (at 50.0 µM), 15.1%; in experiment [6] (setting [7]), -20%; in experiment [6] (setting [8]) it was 45%; in experiment [6] (at 50.0 µM) it was 15.9%.
